Reference: the supplement of paper PMC7801607

Legend:
CHO = assay: % viability of CHO cells (MTT); higher = less toxic; settings: 48 h
Outline: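 Viability was given as a percentage of untreated cells and measured colorimetrically by the tetrazolium (MTT) assay. Before this, CHO cells at 10^6 cells/well in 200 µL attached overnight, then received fresh medium containing compound at 2 or 20 µM for 48 h.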

HepG2-A16-CD81 = assay: % inhibition of HepG2 viability (CellTiter-Glo); higher = more toxic; settings: 5 µM
[1] = test system: Plasmodium falciparum NF54 stage IV/V gametocytes; assay: % inhibition of gametocyte viability (PrestoBlue); higher = more inhibition; settings: 48 h
Outline: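 Values are percent inhibition of gametocyte viability, normalised to vehicle and kill controls in a single run. Stage IV/V NF54 gametocytes (2% gametocytaemia, 5% haematocrit, 100 µL/well) were held with compound at 1 or 5 µM for 48 h at 37 °C, stationary and hypoxic. Viability was read as 612 nm fluorescence on 70 µL of supernatant after a 2 h incubation with 10 µL PrestoBlue.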

[2] = test system: Plasmodium falciparum NF54 asexual blood stage; assay: % inhibition of asexual blood stage proliferation (pLDH); higher = more inhibition; settings: 72 h
Outline: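 Using 96-well plates, the screen was run twice on separate occasions with Plasmodium falciparum NF54 ring-stage cultures at 1% haematocrit and 2% parasitaemia. Each culture was exposed to compound at 2 or 20 µM for 72 h at 37 °C under a gas mix of 4% CO2, 3% O2 and 93% N2. After incubation, the parasite lactate dehydrogenase assay was read colorimetrically at 620 nm. From this readout, percent inhibition of asexual proliferation was derived against control wells.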

[3] = test system: Plasmodium falciparum NF54 stage IV/V gametocytes; assay: % inhibition of gametocyte viability (ATP bioluminescence); higher = more inhibition; settings: 24 h
Outline: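 Viability of stage IV/V NF54 gametocytes is given as percent inhibition, normalised to control wells in a single run. Gametocytes enriched on density gradients were seeded at 30,000 per well in 96-well plates with compound at 1 or 5 µM and held at 37 °C for 24 h. ATP was then read with the Promega BacTiter Glo bioluminescence system.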

[4] = test system: Plasmodium falciparum NF54 stage IV/V gametocytes; assay: % inhibition of gametocyte viability (luciferase reporter); higher = more inhibition; settings: 48 h
Outline: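 Percent inhibition was normalised to controls from a single run. Stage IV/V gametocytes of the NF54-Pfs16-GFP-Luc line, at 2% gametocytaemia and 2% haematocrit, were exposed to compound at 1 or 5 µM for 48 h at 37 °C under stationary, hypoxic conditions. Luminescence was then read from 30 µL lysate mixed with 30 µL Promega luciferin substrate on a GloMax-Multi+ reader with 10 s integration.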

[5] = test system: Plasmodium berghei ANKA liver stage in HepG2-A16-CD81; assay: % inhibition of liver stage parasite viability (luciferase); higher = more inhibition; settings: 5 µM; 48 h
Description: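 Single-concentration screen of the MMV Pandemic Response Box. P. falciparum NF54 asexual blood stages: pLDH assay, 72 h at 37 °C, 2 and 20 µM, n=2. Stage IV/V gametocytes (NF54): luciferase reporter (NF54-Pfs16-GFP-Luc, 48 h), ATP bioluminescence (24 h) and PrestoBlue (48 h) at 1 and 5 µM, n=1. P. berghei liver stage (luciferase in HepG2-A16-CD81, 48 h post infection) at 5 µM, n=4. All normalised to DMSO and kill controls as % inhibition.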
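Throughout, for % inhibition of HepG2 viability (CellTiter-Glo): HepG2-A16-CD81 hepatoma cells plated as in the liver-stage assay but without sporozoites, with DMSO wells as negative and 25 µM puromycin as positive control.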

Row | Compound | % viability of CHO cells (CHO; 2 µM) [%] | % viability of CHO cells (CHO; 20 µM) [%] | % inhibition of HepG2 viability (HepG2-A16-CD81) [%] | % inhibition of gametocyte viability ([1]; 1 µM) [%] | % inhibition of gametocyte viability ([1]; 5 µM) [%] | % inhibition of asexual blood stage proliferation ([2]; 2 µM) [%] | % inhibition of asexual blood stage proliferation ([2]; 20 µM) [%] | % inhibition of gametocyte viability ([3]; 1 µM) [%] | % inhibition of gametocyte viability ([3]; 5 µM) [%] | % inhibition of gametocyte viability ([4]; 1 µM) [%] | % inhibition of gametocyte viability ([4]; 5 µM) [%] | % inhibition of liver stage parasite viability [5] [%]
1 | COc1ccc2sc3c(c2c1)NC(C)CNC3=O (stereo unspecified) | 97.2 | 115 | 33.6 | < 0 | < 0 | 38.3 | 40.7 | < 0 | < 0 | 0.316 | < 0 | -51.9
2 | CCc1cc(CCCOc2c(C)cc(-c3noc(C(F)(F)F)n3)cc2C)on1 | 92.1 | 110 | -0.702 | < 0 | < 0 | 40.1 | 94.3 | 7.22 | 9.64 | 8.61 | 13.1 | 28.7
3 | O=C1CCC(N2C(=O)c3ccccc3C2=O)C(=O)N1 (stereo unspecified) | 129 | 120 | -2.75 | < 0 | < 0 | 30.6 | 69.3 | < 0 | < 0 | 0.963 | 6.01 | 25.6
4 | O=C(NC1CCCc2c1[nH]c1ccc(Cl)cc21)c1ccccn1 (stereo unspecified) | 96.3 | 102 | 20.7 | < 0 | 6.95 | 20.6 | 37.5 | < 0 | < 0 | < 0 | < 0 | 2.22
5 | C=C(C)n1c(=O)n(Cc2ccccc2C)c2ccccc21 | 110 | 56.8 | 3.81 | 4.81 | 0.864 | 16.6 | 48.2 | < 0 | < 0 | < 0 | < 0 | 19.1
6 | [N-]=[N+]=N[C@H]1C[C@H](n2ccc(=O)[nH]c2=O)O[C@@H]1CO | 109 | 102 | -1.43 | 6.88 | 16.8 | -15.7 | 43.2 | 3 | < 0 | 11.1 | < 0 | -3.95
7 | CONC(=N)c1ccc(-c2ccc(-c3ccc(C(=N)NOC)cc3)o2)cc1 | 111 | 121 | 2.49 | 11.8 | 9.28 | -3.01 | 1.5 | 0.615 | < 0 | < 0 | < 0 | 4.65
8 | Cc1cc(C2CCCCC2)n(O)c(=O)c1 | 95.2 | 69.7 | 13.4 | < 0 | 58.2 | 9.8 | 77.8 | 36.1 | < 0 | < 0 | < 0 | 14.2
9 | O=C(O)c1ccc(-c2ccc(O[C@H]3O[C@H](CO)[C@@H](O)[C@H](O)[C@@H]3O)cc2)cc1 | 94 | 102 | -2.59 | < 0 | 3.77 | 0.633 | 16.6 | < 0 | < 0 | < 0 | 12.4 | 29.4
10 | O=C(c1ccccc1)N1CCN(c2ccccc2NC(=O)C(Cl)(Cl)Cl)CC1 | 113 | 74.3 | 3.18 | < 0 | 5.75 | 50.4 | 118 | < 0 | < 0 | < 0 | < 0 | 28.1
11 | O=S(=O)(Nc1cccc2cccnc12)c1ccccc1 | 85 | 121 | 5.35 | 4.79 | < 0 | 8.89 | 70 | < 0 | < 0 | < 0 | < 0 | 0.562
12 | NC(=S)N/N=C/c1ncccc1N | 111 | 48.6 | -22.6 | 80.3 | 91.2 | 73.5 | 78.5 | < 0 | 15.5 | 1.59 | 5.86 | 63.5
13 | CCc1cc(Cc2cnc(N)nc2N)cc2c1N(C)CCC2C (stereo unspecified) | 96.1 | 110 | 7.88 | < 0 | < 0 | 16.7 | 95.1 | < 0 | < 0 | < 0 | < 0 | 7.3
14 | CCC(CC)[C@H](NC(C)=O)[C@@H]1[C@H](O)[C@@H](C(=O)O)C[C@H]1NC(=N)N | 88.2 | 59.8 | -1.38 | < 0 | < 0 | 31 | 22.4 | < 0 | < 0 | 0.62 | 2.25 | 24.4
15 | O[C@@](Cn1cnnn1)(c1ccc(F)cc1F)C(F)(F)c1ccc(-c2ccc(OCC(F)(F)F)cc2)cn1 | 92.3 | 95.9 | 13 | 1.61 | 22.4 | 7.2 | 82.5 | < 0 | 25.9 | < 0 | 3.57 | 40
16 | CNCC(=O)OCc1cccnc1N(C)C(=O)OC(C)[n+]1cnn(C[C@](O)(c2cc(F)ccc2F)[C@@H](C)c2nc(-c3ccc(C#N)cc3)cs2)c1 (stereo partly specified) | 94.9 | 98.8 | 14.7 | 8.15 | 23.3 | 0.721 | 37.7 | < 0 | < 0 | < 0 | < 0 | 29.6
17 | O=C(O)CCNC(=O)c1ccccc1 | 112 | 60.6 | -2.32 | < 0 | -0.209 | 25.9 | 15.9 | < 0 | < 0 | < 0 | 6.13 | 16
18 | Nc1cccc(-c2nc(N)nc(NC3Cc4ccccc4C3)n2)c1 | 96.5 | 75.1 | 12.8 | < 0 | < 0 | -7.13 | 22.3 | < 0 | < 0 | < 0 | < 0 | -38.1
